hERG WT inh: KCNH2 (human, wildtype) channel inhibition | Q12809 | U2OS, BacMam KCNH2, thallium flux FluxOr; hits give low values | activity change, % at 1.84 µM | 340,000 compounds, 0.37% hits;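 active means maximum activity change below -70%; inconclusive means maximum activity change between -70% and -50%; inactive means maximum activity change above -50%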; further: on the % scale 0 is the no-effect control and ±100 the full control effect
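U2OS cells were transduced with wild-type KCNH2 virus (2.03 x 10^8 / mL) for 4 h at room temperature, then cultured overnight at 37 C. Thallium flux was read with FluxOr dye. Rate constants were normalized to DMSO controls.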
KCNH2 3.1 block: KCNH2 3.1 (human) potassium channel inhibition. U2OS KCNH2 3.1, thallium flux FluxOr; hits give low values. activity change, % (tested at about 1.8 µM). 340,000 compounds, 0.95% hits;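 active means maximum activity change below -70%; inconclusive means maximum activity change from -70% to -50%; inactive means maximum activity change above -50%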;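 further: thallium influx rate constant from kinetic fluorescence after stimulation buffer; on the % scale 0 is the no-effect control and ±100 the full control effect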
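Measured as rate of thallium-driven FluxOr signal in transduced U2OS cells carrying the 3.1 channel, read kinetically for 2 min upon stimulation; values are rate constants scaled to DMSO control wells.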
VDR inhibitor: blocks the human vitamin D receptor; P11473; VDR-SRC2-3 peptide fluorescence polarization, 2 h; Potency, µM, for the others: max response, negative = inhibition, usual class: inhibitors; 400,000 compounds, 0.93% hits; further: potency means the concentration at half of the fitted maximal effect; on the % scale 0 is the no-effect control and ±100 the full control effect
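FP read-out; VDR + SRC2-3 coactivator peptide; 23 nl compound by pintool; 2 h RT incubation; reagents held at 4 deg C, protected from light.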
MBNL1-CUG inh: inhibitors of human MBNL1 binding to CUG repeat RNA; 280,000 compounds, 0.036% hits; Q9NR56; TR-FRET MBNL1-His/biotin-(CUG)12 binding, 665/545 ratio; Potency, µM (titrated, usually from 57.5 µM), for the others: top-dose activity change, negative = inhibition, actives largely listed as inhibitors; AID 2675; active means well fitted inhibition curve with a large enough effect in the signal ratio, with a control signal flat, not every such curve was filed as active; inconclusive means small, poorly fitted or top-dose-only effect, or effect the other way, or a change in a side signal; inactive means no such curve, though single readings can be large or run the other way; the % refers to the signal ratio; further: potency means the concentration at half of the fitted maximal effect; on the % scale 0 is the no-effect control and ±100 the full control effect
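Ratiometric TR-FRET (665 over 545 nm, excitation 340 nm) tracks disruption of MBNL1-His/biotin-(CUG)12 complex after 60 min at room temperature, with compounds at 92 nM to 58 uM final.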
CBFb RUNX1 block: blocks binding between human CBF-beta and RUNX1 | Potency, µM (titrated, usually from 59.8 µM), without a hit: top-dose activity, negative = inhibition, usual class: inhibitors | Q01196+Q13951 | AlphaScreen CBFb-His/RUNX1-biotin binding, biochemical | 230,000 tested, under 10 active | AID 1477; further: % of control where 0% means no effect
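Compounds were screened at multiple concentrations against a preformed CBF-beta(His)/RUNX1(biotin) complex (30 nM of each) for 15 min at room temperature, followed by 90 min with nickel and streptavidin beads and AlphaScreen reading.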
PLK1 PBD inh: inhibitors of human PLK1 polo-box domain binding; P53350; 360,000 compounds, 2.8% hits; Plk1 PBD binding of FITC phosphopeptide, fluorescence polarization; Potency, µM, inactives show max response, negative = inhibition, usual class: inhibitors; further: potency means the concentration at half of the fitted maximal effect; series mostly up to about 57 µM; on the % scale 0 is the no-effect control and ±100 the full control effect; nearly all actives have a fitted effect of over 65% in size
* hit, by the source's call; u = inconclusive; x = no result shown; ! = not confirmed by another sample. Compounds with a hit are over-represented: about 3.8% of the library has one in this group of screens. Unless noted, the call rests on the fitted dose curve; in most records, active means well fitted curve in the direction sought with a large enough effect; inconclusive means small, poorly fitted or top-dose-only effect, or another doubt; inactive means no such curve, though single readings can be large; an effect the other way counts as inactive or inconclusive.

SMILES	hERG WT inh	KCNH2 3.1 block	VDR inhibitor	MBNL1-CUG inh	CBFb RUNX1 block	PLK1 PBD inh
CC(C)OCCCNC(=O)C(=O)Nc1ccc2nc3n(c(=O)c2c1)CCCCC3	x	x	16%	x	x	x
CCCCCc1c(O)nc(SCC(=O)NCC2CCCO2)[nH]c1=O (stereo unspecified)	-1	0	-4%	-13%	0%	27µM*
COc1ccc(CCNC(=O)c2nc(SCc3ccccc3F)ncc2Cl)cc1OC	x	x	-7%	x	x	x
CCc1ccc2c(c1)Sc1ccccc1CC2N1CCN(C)CC1 (stereo unspecified)	u	-96*	-11%	x	x	7%
COc1cc(Cl)c(NC(=O)CCc2nc3cccnc3n2-c2ccccc2)c(OC)c1	x	x	-2%	x	x	x
O=C(COC(=O)COc1ccc(Cl)cc1)NCc1ccc2c(c1)OCO2	0	-26	-11%	x	x	1%
CCc1ccc(S(=O)(=O)/N=C2\C=C(Nc3cccc(C(=O)O)c3)C(=O)c3ccccc32)cc1	-1	0	-7%	u	x	38µM*
O=C(Nc1ccc(F)cc1)Nc1ccc(N2CCOCC2)c2nonc12	5	5	-24%	28%	-12%	-13%
O=C1N(Cc2ccccc2Cl)c2ccccc2C1(O)c1c[nH]c2ccccc12 (stereo unspecified)	x	x	8%	x	x	x
CCN(CC)CCCNC(=S)N(Cc1cccnc1)Cc1cc2cccc(C)c2[nH]c1=O	6	-6	-8%	-16%	8%	-16%
O=C(Nc1ccnn1C1CCN(Cc2ccc(OC(F)F)cc2)CC1)C1CCCC1	-102*	-83*	-4%	-6%	x	-3%
CCc1ccc(NC(=O)Nc2cc(C(=O)O)ccc2N2CC3CC(C2)c2cccc(=O)n2C3)cc1 (stereo unspecified)	3	0	-12%	-2%	x	-14%
COc1ccc(N2CC(NC(=O)C3CCCC3)CC2=O)cc1OC (stereo unspecified)	x	x	-11%	x	x	x
Cc1ccc(Cl)cc1NC(=O)C1CCCN(S(=O)(=O)c2cccc3cccnc23)C1 (stereo unspecified)	x	x	5%	x	x	x
COC(=O)C(CCSC)NS(=O)(=O)c1ccccc1Br (stereo unspecified)	x	x	1%	x	8%	x
CC1=NN(c2ccc(Br)cc2)C(=O)/C1=C/c1cccs1	-12	10	u	2%	-9%	8.4µM*
Fc1ccc(C2=CC(c3ccc(Br)o3)n3ncnc3N2)cc1 (stereo unspecified)	-23	-18	u	u	-2%	11µM*
CCNC(=S)Nc1cccc(S(=O)(=O)Nc2ccccc2OC)c1	3	-85*	-2%	-12%	5%	-20%
Cc1nn(CCCC(=O)NCc2ccccc2)c(=O)c2c1sc1ccccc12	x	x	2%	x	x	x
CN(C)CCCO[C@H]1C([C@H](O)CO)O[C@@H]2OC(C)(C)O[C@@H]21 (stereo partly specified)	x	x	x	x	-5%	x
Cc1ccccc1OCC(=O)NCC(=O)OCc1ccc2ccccc2c1	x	x	-9%	x	x	x
CN(C)S(=O)(=O)Oc1cc(Cl)ccc1C(=O)Nc1ccc(F)cc1F	0	7	-15%	x	2%	24µM*
N#CC(C#N)=C1C=C2C=C(N3CCCCC3)CCC2CC1 (stereo unspecified)	u	-89*	u	u	5%	-5%
CCOC(=O)c1c(-c2ccc(C)cc2)csc1NC(=O)c1nc(SCC)ncc1Cl	x	x	14%	x	x	x
CN(C)C(=O)c1ccc(-c2cc(-n3ccnc3)ncn2)cc1	x	x	-4%	x	x	x
SMILES	hERG WT inh	KCNH2 3.1 block	VDR inhibitor	MBNL1-CUG inh	CBFb RUNX1 block	PLK1 PBD inh
Cc1ccccc1COC(=O)c1ccc(-c2nnn(Cc3ccccc3F)n2)cc1	x	x	-1%	x	x	x
Cc1ccc(C)c(CNC(=O)c2cnc3sc(N4CCCC4)nn3c2=O)c1	x	x	-1%	x	x	x
CC(C)(C)c1cc(CCC(=O)N2CCCC2)cc(C(C)(C)C)c1O	-6	17	34%	u	x	-24%
Cc1ccc(CN(C)C(=O)COC(=O)CSc2ccc([N+](=O)[O-])cc2)cc1	-10	-4	u	x	x	13µM*
COCC(=O)Nc1sc2c(c1C(=O)OC)CCC(C)C2 (stereo unspecified)	-5	23	4%	0%	13%	-5%
CC1=C(/C=C/C(C)=C/C=C/C(C)=C/C(=O)O)C(C)(C)CCC1O (stereo unspecified)	x	x	71µM*	x	14%	x
CCOc1ccc(N2C(=O)/C(=C/c3cccs3)N(CC(=O)OC)C2=S)cc1	11	0	5%	-1%	-2%	-6%
CCCn1nnnc1NCc1c(F)cccc1Cl	x	12	u	12%	3%	8.4µM*
CCOC(=O)C1=C(C)N=c2s/c(=C\c3ccc(OCC(=O)O)cc3)c(=O)n2C1c1ccc(OC(C)C)cc1 (stereo unspecified)	7	-15	50µM*	10%	-6%	24µM*
COc1ccc(OCC(O)CN2CCN(c3ccc(Cl)cc3)CC2)cc1 (stereo unspecified)	26	-84*	-17%	-9%	9%	-5%
COc1ccc(N2CC(C(=O)N/N=C/c3cccs3)CC2=O)cc1 (stereo unspecified)	x	7	-13%	u	2%	24µM*
CN(C)C(=O)c1ccc(SC(=S)NCc2ccccc2)cc1	x	x	x	x	x	2.7µM*
Cc1ccc(NC(=O)c2nc(S(=O)(=O)Cc3ccccc3C)ncc2Cl)cc1C	-2	-14	u	-6%	x	27µM*
Oc1ccc(C(=S)N2CCCC2)cc1	2	-1	u	0%	x	24µM*
CCCc1cc(=O)[nH]c2nnc(SCC(=O)Nc3ccc(OC)cc3)n12	x	x	3%	x	x	x
O=C(NCCCn1ccnc1)Nc1ccc(Cl)cc1	2	-71*	6%	-17%	0%	-6%
O=C(CSc1ccc2ccccc2c1)Nn1cnnc1	-13	-1	14%	8%	0%	-8%
CC(C)OC(=O)CSc1nnc(-c2ccc(C(C)(C)C)cc2)n1N	2	6	u	-6%	19%	21µM*
Cn1c(=O)n(C)c2cc(CNCc3ccc(C(=O)O)cc3)ccc21	x	x	5%	x	x	x
COc1cc(/C=C/c2ccc3c(Br)cc(Br)c(O)c3n2)ccc1O	12	-5	u	153%	-5%	24µM*
O=[N+]([O-])c1ccc2nc(NCCCO)nc(-c3ccccc3)c2c1	-4	-9	u	u	-5%	21µM*
N#C/C(=C\c1cn(Cc2ccc(C#N)cc2)c2ccccc12)C(=O)NCc1cccs1	-26	-86*	4%	x	-6%	22%
CCSc1nc2c(c(=O)[nH]c(=O)n2C)n1CC(O)COc1ccccc1C (stereo unspecified)	1	1	-27%	-2%	10%	27µM*
O=C1C2=C(S[C@@H]3O[C@H](CO)[C@@H](O)[C@H](O)[C@H]3O2)C(=O)c2ccccc21	x	x	35µM*	x	11%	x
O=C(Nc1nnc(-c2cccs2)o1)c1cccc(C(F)(F)F)c1	0	-6	u	31%	-9%	30µM*

Screening data from PubChem.
